Only some compounds are listed: those with a hit (about 21% of all), similar ones and a draw of the others.
HCV inhibitor – qHTS Assay for Inhibitors of Hepatitis C Virus (HCV). Huh7.5.1 HCVcc-Cre infection, luciferase reporter, 44 h. Potency, µM (series often up to 41.8 µM), inactives show at the highest dose activity change, negative = inhibition, actives largely listed as inhibitors. 340,000 compounds, 3.4% hits; note: potency is the fitted concentration of half-maximal effect; % is set by controls: 0 for no effect and ±100 for the full control effect
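A cell-based infection assay in which seeded cells (1,000 per well) receive test compound after 4 h, are inoculated with HCVcc-Cre at approximately 0.5 moi, and are incubated 44 h before luminescence detection.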
HCMV inh – qHTS Assay for inhibitors of the human cytomegalovirus (HCMV); HFF cells, HCMV-luciferase reporter, 72 h; active compounds read low; activity change, negative = inhibition, % at 57.5 µM; 410,000 compounds, 4.5% hits; in the data active = activity change below about -60%; inconclusive = no clear call, values can overlap the other calls; inactive = above about -39%; note: % is set by controls: 0 for no effect and ±100 for the full control effect
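Luciferase read-out from HCMV-luciferase-infected HFFs (MOI 1 PFU/cell) 72 h post infection at 37C; compounds added after 16 h cell attachment; activity normalized between buffer-only basal and Salinomycin (10uM) inhibitor controls.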
Pf growth 48h – Primary qHTS for delayed death inhibitors of the malarial parasite plastid, 48 hour incubation; P. falciparum luciferase growth in erythrocytes, 48 h; Potency, µM (series often up to 28.7 µM), for the others: at the highest dose activity change, negative = inhibition, actives largely listed as inhibitors; 310,000 compounds, 5.9% hits; AID 504832, 2011; note: potency is the fitted concentration of half-maximal effect; % is set by controls: 0 for no effect and ±100 for the full control effect
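Erythrocytes infected with P. falciparum carrying an integrated firefly luciferase reporter (2% hematocrit, 0.1% parasitemia final) were exposed to compounds in RPMI 1640 with 0.5% Albumax at 37 C, 5% CO2. Growth inhibition was scored as reduced luminescence.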
Pf growth 96h – Primary qHTS for delayed death inhibitors of the malarial parasite plastid, 96 hour incubation; P. falciparum luciferase reporter growth, 96 h; 320,000 compounds, 6.9% hits; Potency, µM (series often up to 28.7 µM), for the others: at the top dose activity change, negative = inhibition, actives largely listed as inhibitors; note: potency is the fitted concentration of half-maximal effect; % is set by controls: 0 for no effect and ±100 for the full control effect
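Readout is luminescence from an integrated firefly luciferase in P. falciparum. Red cells, 2% hematocrit and 0.05% parasitemia final, were cultured with compound through two parasite generations (96 hours) at 37 C, 5% CO2.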
Cycloheximide cs – Cycloheximide Counterscreen for Small Molecule Inhibitors of Shiga Toxin | cell reporter, cycloheximide protein synthesis inhibition counterscreen | max response, % | 300,000 compounds, 12% hits | AID 2314, 2010; in the data active = max response mostly above about 13%, no sharp cut-off; inactive = mostly below about 14%; note: read at 38.3 µM for the half of the compounds with a filed dose; 0% is about no effect
Shiga inhibitor – A qHTS for Small Molecule Inhibitors of Shiga Toxin | Vero cells, Shiga toxin protein synthesis inhibition reporter | inhibition, % at 38.7 µM | 290,000 compounds, 9.2% hits; in the data active = inhibition mostly above about 28%, no sharp cut-off; inactive = mostly below about 43%; note: 0% is about no effect
* marks the source's active call; other numbers are inactive results; ? = inconclusive; nt = no result shown. Unless noted, calls come from the whole dose curve; as a rule, active = well fitted inhibition curve with a large enough effect; inconclusive = small, poorly fitted or top-dose-only effect, or another doubt; inactive = no such curve, though single readings can be large or run the other way.

SMILES	HCV inhibitor	HCMV inh	Pf growth 48h	Pf growth 96h	Cycloheximide cs	Shiga inhibitor
O=C(Nc1ccccc1)c1ccc(S(=O)(=O)Nc2cccc(O)c2)cc1	?	-32	2%	35%	-1	-24
CC(C)C[C@@H]1NC(=O)N(CCCn2ccnc2)C1=O	11%	10	12%	11%	1	18
CCCCN1CCc2nc(Nc3ccc(OC)cc3OC)ncc2C1	nt	2	nt	nt	nt	nt
CCOc1ccc(N(C)S(=O)(=O)c2ccc(C)c(C(=O)Nc3nnc(C4CC4)s3)c2)cc1	-13%	-2	4.1µM*	?	nt	nt
CC1=CC(=O)c2c(O)ccc(O)c2C1=O	nt	nt	?	?	1	-9
CCCSc1cc(N2CCN(C)CC2)nc(-c2ccc(OC)cc2)n1	14µM*	-35	0%	nt	1	-14
O=c1ccc2c(OCCCCOc3ccccc3)c3ccoc3cc2o1	nt	nt	nt	nt	19	1
OCCSc1ncnc2c1oc1ccccc12	?	8	7%	?	22*	63*
O=C(c1[nH]ncc1-c1ccccc1)C1CO1 (centres undefined)	-2%	25	?	?	-1	-4
CC(C)(C)S(=O)(=O)c1cnc2c(-c3ccsc3)cnn2c1N	3%	-27	112%	90%	49*	65
CCCNC(=O)c1ccc(N2CCC3(CC2)CC(c2ccccc2)=NO3)c(NC(=O)c2ccco2)c1	?	94	?	1.2µM*	8	2
O=S1(=O)C=CC(c2ccccc2)C1 (centres undefined)	12%	17	30%	3%	-1	7
CCOC(=O)c1c(-c2ccc(Br)cc2)csc1NC(=O)c1ccccc1F	nt	-21	nt	nt	nt	nt
N#C/C(=C\c1ccc(O)cc1)C(=O)NCC1CCCO1 (centres undefined)	nt	-7	nt	nt	nt	nt
COc1cc(C(=O)Nc2cccc(-c3nnc(-c4ccco4)o3)c2)ccc1OC(C)=O	?	-18	?	3%	31*	66*
CN(c1ccc(OCC(=O)Nc2ccccc2C(=O)O)cc1)S(=O)(=O)c1ccc(Cl)cc1	-8%	-82*	nt	nt	nt	nt
CC(C)CCn1c(=O)c2ccccc2n2c(CCl)nnc12	?	15	?	?	7	2
O=S(=O)(c1cccs1)N1CN(C2CCCC2)c2nc3ccccc3nc21	-19%	8	?	?	9	26
COc1ccc2c3c(n(C)c2c1)[C@@H](CO)N(C(=O)NC1CCCCC1)CC31CCN(C)CC1	nt	-32	nt	nt	nt	nt
CN1c2ccccc2C(C)(C)C12C=Nc1c(ccc3ccccc13)O2 (centres undefined)	-21%	26	?	?	27*	99*
COc1ccc(C(=O)NNC(=O)c2ccccn2)cc1	0%	-84*	-69%	113%	-11	-23
CCOCCc1nn2c(=O)cc(COC(=O)COc3ccccc3Cl)nc2s1	nt	6	nt	nt	nt	nt
Cc1cccc(-c2cnn(-c3cccc([N+](=O)[O-])c3)c2N)c1	-18%	?	40%	96%	22*	36
CCOC(=O)c1cc[nH]c1C	28%	-4	2%	?	11	12
CCCCn1c2ccccc2c2nnc(SCC(=O)NC3=NN=C(c4ccccc4)CS3)nc21	-30%	?	2.9µM*	?	5	-14
SMILES	HCV inhibitor	HCMV inh	Pf growth 48h	Pf growth 96h	Cycloheximide cs	Shiga inhibitor
COCCN(C(=S)Nc1ccc(OC)c(Cl)c1)C1CCN(C(C)=O)CC1	nt	-23	nt	nt	nt	nt
COc1ccc(OC)c(Nc2nc(N(C)c3ccccc3)nc(N)c2[N+](=O)[O-])c1	5µM*	38	?	?	-3	-3
O=S(=O)(Cc1cc(NCc2ccccc2)nc(-c2ccccn2)n1)c1ccccc1	?	?	?	8.3µM*	4	-10
COc1ccc(OC)c(CNC(=O)c2cnc(N(C)C)nc2)c1	nt	3	nt	nt	nt	nt
COCCNC(=S)N1CCN(c2nc(-c3ccccc3)cs2)CC1	-20%	?	3%	12µM*	-4	-3
CN1CCN(c2ccc(C(=O)NC3CCCCC3)cc2[N+](=O)[O-])CC1	-3%	32	-1%	18%	10	5
Cc1cc(NCC2CCCCC2)nc2ccccc12	?	-4	3.3µM*	?	38*	51*
O=C(c1ccccc1)N1N=C(C(F)(F)F)CC1(O)c1ccccc1 (centres undefined)	-22%	-4	0%	-12%	1	nt
Oc1[nH]c2ccccc2c1/C=N/c1nccs1	?	88	62%	152%	28*	51
CC[n+]1c(/C=C/N(C)c2ccccc2)oc2ccc(Cl)cc21	?	?	4.7µM*	?	5	6
COCCn1c(=S)[nH]c2cc(C(=O)N3CCc4ccccc43)ccc2c1=O	?	-70*	?	?	9	-7
COc1ccc(CCCn2ncc3c2nc(N)n2nc(-c4ccco4)nc32)cc1	nt	nt	nt	nt	7	4
O=C(Nc1nc(-c2ccccn2)cs1)c1cc(Cl)ccc1[N+](=O)[O-]	10µM*	-99*	13µM*	2.3µM*	11	21
Cc1ccc(Oc2ccc(S(=O)(=O)N3CCOCC3)cc2C(N)=O)cc1C	?	11	?	10%	-3	2
O=C(N/N=C/c1ccoc1)c1cc(O)cc(O)c1	26%	14	22%	?	11	-28
CCN(c1ccc(C)cc1C)S(=O)(=O)c1nnc(NC(=O)CC(C)C)s1	nt	-32	nt	nt	nt	nt
COc1cc2c(cc1OC)CN(C(=O)c1cc(C3CC3)nn1-c1ccccc1)CC2	?	-37	?	5.9µM*	nt	nt
COCCn1c(=NC(=O)CCS(=O)(=O)c2ccccc2)sc2cc(F)ccc21	?	32	-13%	?	9	12
Cc1nc2c(-c3ccccc3)c(C)nn2c(C)c1CCC(=O)NCc1ccccc1	nt	5	nt	nt	nt	nt
C#CCNC(=O)/C=C/c1ccc(OC)cc1	1%	9	131%	124%	40*	59*

High-throughput results as filed in PubChem BioAssay.
